From PubChem BioAssay AID1159606 (Sanford-Burnham Center for Chemical Genomics, 2016)
About 7,300 (2%) of roughly 360,000 compounds were called active. Shown is part of a subset that was picked to be rich in actives. A number with no mark means an inactive call. Cut-off read from the data, not from the text of the source: active = inhibition above about 50%; inactive = the rest.

experiment: inhibitors of TWEAK-Fn14 signaling, primary screen, luciferase reporter cells, uHTS (AID 1159606); settings: TWEAK-stimulated Fn14 reporter cells, luciferase luminescence, 8 h; at 10 µM; stronger effect = higher value

| Compound | inhibition |
| --- | --- |
| CCN(C(=O)CSc1nnnn1-c1ccccc1OC)C1CCS(=O)(=O)C1 (stereo not given) | 3.05% |
| Cc1ccc([C@H]2C[C@H](O)[C@@H](n3cc(COC(=O)c4ccccc4)nn3)CN2C(=O)C2CCCCC2)cc1 | 21% |
| COc1ccc(C2OC(CCc3ccccc3)Cc3[nH]c(=S)[nH]c(=O)c32)cc1 (stereo not given) | -31.7% |
| Cc1noc(C)c1CSCC(=O)Nc1nc2ccc(Oc3ccccc3)cc2s1 | -4.3% |
| CCc1ccc(Oc2coc3cc(OC(=O)c4cc5ccccc5oc4=O)ccc3c2=O)cc1 | -16.7% |
| O=c1c2c(nc3cc(-c4cccc(Cl)c4)[nH]n13)CCCC2 | 75.5% (active) |
| CC/C(O)=C1\C(=O)CC(C)(C)CC1=NCCc1nc2ccccc2[nH]1 | 4.19% |
| CC1(C(=O)NS(=O)(=O)c2ccc3ccccc3c2)CCN1C(=O)C1(c2ccc(Cl)cc2)CCC1 (stereo not given) | 17.7% |
| Cc1ccc(NC(=O)N2CCC(c3nc4c(nnn4Cc4c(F)cccc4Cl)c(=O)[nH]3)CC2)cc1 | 19.1% |
| O=C(C[C@H]1C[C@H](C(=O)N2CCOCC2)[C@@]2(CCC3CCCC3)c3[nH]c4ccc(Cl)cc4c3CCN2C1=O)NCc1ccco1 | 32.8% |
| CCn1c(/C=C/c2ccc([N+](=O)[O-])o2)nc2ccccc2c1=O | 63.4% (active) |
| CCCCNC(=O)CSc1nc2ccc(NC(=O)CSc3nnc(COc4ccccc4C)n3C)cc2s1 | -37.4% |
| Cc1[nH]c(=O)c(C(=O)/C=C/c2ccccc2)c2c1CCCC2 | 83.9% (active) |
| O=C1CSC(=S)N1c1ccc(O)cc1 | 75.1% (active) |
| CC(=O)N1CCC(C(=O)Nc2nc(-c3ccccc3)ns2)CC1 | 14.9% |
| O=C(COC(=O)c1ccc(O)cc1O)c1ccc2c(c1)OCCO2 | -18.5% |
| CSc1ccc(Cl)c(C(=O)OCC(=O)N2CC(C)OC(C)C2)c1 (stereo not given) | 3.56% |
| CN(C(=O)c1ccccn1)c1nnc(-c2ccccn2)s1 | -1.91% |
| COC[C@@H]1NS(=O)(=O)c2ccc(Br)cc2O[C@H]1c1ccccc1 | 6.78% |
| COc1cccc2cc(C(=O)N3CCN(C(=O)c4ccccc4)CC3)c(=O)oc12 | 11.9% |
| Cc1ccc(S(=O)(=O)CCC(=O)OCC(=O)N(C)Cc2ccccc2)cc1 | 4.76% |
| O=C(OCC(=O)N1CCN(C(=O)c2ccco2)CC1)c1c(Cl)cccc1Cl | 3.09% |
| COc1ccc(-n2ncc3c(SCC(=O)NNC(C)=O)ncnc32)cc1 | 14.6% |

| Compound | inhibition |
| --- | --- |
| CC1CC(=O)Nc2ccccc2N1C(=O)COc1ccc2cc(Br)ccc2c1 (stereo not given) | -17.9% |
| Cc1ccc(OCC(=O)N2CCN(S(=O)(=O)c3ccc(Cl)s3)CC2)cc1C | 10.7% |
| COc1ccc(S(=O)(=O)Nc2ccc3oc(C)c(C(C)=O)c3c2)cc1 | 54.4% (active) |
| O=C(Nc1ccccc1C(=O)N1CCOCC1)c1ccc(Cl)cc1 | -5.43% |
| CC(=O)c1c(C)oc2ccc(NS(=O)(=O)c3ccccc3)cc12 | 21.6% |
| CCc1nc2ccc(C(=O)NC3CCN(Cc4ccccc4)CC3)cn2c1N(CC)CCOC | -14.1% |
| COc1ccc(C2CC(=O)C=C(NCC3CCCO3)C2)cc1 (stereo not given) | -25.7% |
| COc1ccc(/C=C/c2noc(-c3ccccc3OC(C)=O)n2)cc1 | 48.5% |
| NC(=NC(=O)c1ccccc1)N1CCOCC1 | -6.39% |
| CN(C)C(=O)c1cccc(-c2cnc3sc(NCc4ccc5c(c4)OCO5)nn23)c1 | 81.9% (active) |
| COc1ccccc1C(=O)N(C1=NC(C)CS1)c1ccc(Cl)cc1 (stereo not given) | 10.7% |
| COc1ccc(CCNC(=O)c2c(C)nn(-c3ccccc3)c2Cl)cc1 | -12.5% |
| Cc1c(CCC(=O)O)c(=O)oc2c(C)c(OCc3ccccc3Cl)ccc12 | 55.7% (active) |
| COc1ccc(C(C#N)=C2C=CC(=NO)c3ccccc32)cc1 | 88% (active) |
| CC1=CC(=C(C#N)c2nc3ccccc3s2)C=C(C)N1c1ccc(F)cc1F | 55.1% (active) |
| CCCOc1ccc(F)cc1-c1cc(C(=O)NCc2ccc(F)cc2)[nH]n1 | 24.1% |
| Cc1ccsc1C(=O)OCC(=O)c1cc(C)n(CC2CCCO2)c1C (stereo not given) | 103% (active) |
| COc1ccc2nc(-c3ccccn3)ccc2c1 | 61.3% (active) |
| COc1cc(-c2nnc(Cn3cc(C(F)(F)F)ccc3=O)o2)cc(OC)c1OC | -25.3% |
| CSc1ccccc1NC(=O)Cc1ccc(Br)cc1 | 4.45% |
| O=C(CCC(=O)N1CCN(S(=O)(=O)c2ccc(Cl)cc2)CC1)NCc1cccc(C(F)(F)F)c1 | 57.4% (active) |
| Cc1nnc(NC(=O)CSc2nccn2-c2cccc(C)c2C)s1 | 12.7% |
| O=C(/C=C/Sc1ncn[nH]1)c1ccc(Cl)cc1 | 46.2% |

| Compound | inhibition |
| --- | --- |
| COc1ccccc1-n1c(SCC(=O)Nc2cccc(C(=O)O)c2)nnc1-c1ccccc1O | 8.74% |
| CN(Cc1ccc(F)cc1)C(=O)CN1C(=O)c2ccccc2S1(=O)=O | 7.88% |
| Cc1cccc(NC(=O)C2CC(=O)OC23CCCC3)c1 (stereo not given) | 14.4% |
| CSc1ccccc1C(=O)Nc1cccc(C(C)=O)c1 | 0.31% |
| CCc1ccc2c(c1)NC(=O)C2(C)Cc1ccc(OC(F)(F)F)cc1 (stereo not given) | 8.25% |
| Cc1ccc(S(=O)(=O)C(C#N)c2nc3ccccc3nc2N2CCCC2)cc1C (stereo not given) | 12.6% |
| Cc1ccccc1OCC(=O)NNC(=O)c1cc(S(=O)(=O)N(C)C)ccc1N1CCCC1 | -9.51% |
| COC(=O)c1cc(NC(=O)Cc2ccccc2[N+](=O)[O-])ccc1Cl | -1.56% |
| O=C(OCC(=O)N1CCN(C(=O)c2ccco2)CC1)c1cccc(O)c1 | -18.9% |
| CCCn1c(N)c(C(=O)CSc2nnc(Cc3cccs3)n2C2CC2)c(=O)[nH]c1=O | -4.97% |
| C/C(=N/NC(=O)CCc1ccccc1)c1ccco1 | -10.4% |
| Cc1csc(SCC(=O)Nc2sccc2C#N)n1 | 56.5% (active) |
| Cc1nn(-c2ccccc2)c(=O)c2noc(C)c12 | 2.03% |
| O=C(Cc1ccc(Cl)cc1)NC1CCS(=O)(=O)C1 (stereo not given) | -0.04% |
| NS(=O)(=O)c1ccc(NC(=O)COC(=O)c2ccco2)cc1 | -4.93% |
| OCC1(CO)CC2(C1)CC(CO)(CO)C2 | 15.3% |
| CC(C)(C)OC(=O)NCCCCCC(=O)N/N=C/c1coc2ccccc2c1=O | -1.48% |
| c1ccc(-n2ncc3c(N4CCCC4)ncnc32)cc1 | 62.5% (active) |
| CCCC(C)C(=O)Nc1ccc(NC(C)=O)cc1 (stereo not given) | -11.6% |
| CN(C)c1nc(N)nc(CSc2nnnn2-c2cccc3ccccc23)n1 | -0.11% |
| O=C(CN1C(=O)/C(=C\c2ccccc2F)SC1=S)Nc1nc2ccccc2s1 | 29.6% |
| COc1ccc(NC(=O)CCNC(=O)Cn2cnc3sc4c(c3c2=O)CCCC4)cc1OC | -3.89% |
| COc1ccc(NC(=O)c2ccccc2CC[N+](=O)[O-])cc1 | 2.4% |

| Compound | inhibition |
| --- | --- |
| COc1ccc(/C=C2/SC(=O)N(CCCCCC(=O)Nc3ccccc3C(=O)O)C2=S)cc1 | 40.8% |
| COc1ccc([C@H]2[C@H](C(C)=O)N3N=Cc4ccccc4C3C23C(=O)OC(C)(C)OC3=O)cc1 (stereo not given in full) | 10.5% |
| Cc1ccc(C(=O)O/N=C(\N)c2ccccn2)cc1Cl | 92.3% (active) |
| Cc1cc(C)n2c(Nc3c(C)cccc3C)c(CCc3ccccc3)nc2n1 | -5.1% |
| CC(C)C[C@H]1CNC(=O)C(=O)N1C[C@@H]1CCCN1C[C@H](Cc1ccccc1)N1C[C@H](CC(C)C)N(CC2CCCCCC2)C(=O)C1=O | 5.6% |
| Cc1cc(-c2n[nH]c(=S)n2-c2ccc(C)c(C)c2)no1 | 4.62% |
| NS(=O)(=O)c1cc(C(=O)NCCOc2ccccc2)c(Cl)cc1Cl | 3.06% |
| Cc1ccc(S(=O)(=O)NCC(C)NS(C)(=O)=O)cc1 (stereo not given) | 4.2% |
| Cc1noc(C)c1-c1nc(CSc2ccc(Cl)cc2)no1 | -29% |
| COC(=O)[C@@]1(Sc2ccc(C)cc2)CC(=O)N(c2cccc(SC)c2)[C@@H]1c1ccccc1 | 69.9% (active) |
| O=C(c1[nH]ncc1-c1ccc(Cl)cc1)C1CO1 (stereo not given) | 66.5% (active) |
| Cc1ccc(C)c(Cn2nnc3c(=O)[nH]c(C(=O)Nc4ccc(F)cc4)nc32)c1 | -5.18% |
| Cc1ccccc1Cn1nc(C)c(NC(=O)C(F)(F)F)c1C | -0.38% |
| Cc1ccc(-n2c(-c3ccc(Cl)cc3)n[nH]c2=S)cc1 | 104% (active) |
| CN(C)S(=O)(=O)N1CCN(c2ccc([N+](=O)[O-])cc2)CC1 | -16% |
| CCCCCCN1C[C@H](O)[C@@H](n2cc(C3CC3)nn2)C[C@@H]1c1ccc(Cl)cc1 | -1.73% |
| S=c1[nH]nc(/C=C/c2ccccc2)o1 | 9.4% |
| O=C(COC(=O)c1cc(=O)[nH]c2ccccc12)NCc1cccc(Cl)c1 | -18.6% |
| CN(C(=O)c1cccc(OC2CCN(S(=O)(=O)N(C)C)CC2)c1)C1CCOC1 (stereo not given) | -26.3% |
| COC(=O)c1sc(NC(=O)c2ccc(OC)cc2OC)nc1C | 69% (active) |
| C#CCNC(=O)C1=C[C@@H](c2ccccc2)[C@H](CCCO)[C@@H](OCC)O1 | 4.59% |
